# Results: PubChem BioAssay (NCATS)
# Values without a mark were called inactive. How the calls were made is not given here.
# System: HIV-1 nucleocapsid protein NCp7 (binding to TG oligonucleotide)
# Assay: HIV Nucleocapsid (AID 346);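 further: potency is for inhibitors that block NC binding and lower polarization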
# Conditions: HIV-1 NC / fluorescein-TGTGTGTG probe, fluorescence polarization
# Method in brief: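 Inhibition of nucleocapsid binding to single-stranded 5'-TGTGTGTG probe (10 nM) was measured by fluorescence polarization after 1 hr at room temperature with 100 nM protein under high-salt, zinc-containing, reducing conditions.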
# Potency means the concentration at half of the fitted maximal effect.
row,SMILES,Potency
1,Cc1noc(C)c1-c1ccc2ncnc(NCc3cccs3)c2c1,> 20 µM
2,O=C(c1csnn1)N1CCC2(CCCN(c3ccc(-c4ccccc4)cc3)C2)CC1,> 20 µM
3,Cn1cc(-c2nc3cnc(N4CCOCC4)nc3n(CCC#N)c2=O)c2ccccc21,> 4 µM
4,c1ccc(Nc2nc(-c3ccoc3)nc3ccccc23)cc1,> 20 µM
5,COc1ccccc1CN1CCCC2(CCN(C(=O)c3cnccn3)CC2)C1,> 20 µM
6,COc1ccc2[nH]cc(CCNc3nc(-c4ccccc4OC)nc4ccccc34)c2c1,> 20 µM
7,COc1cccc(Cn2c(=O)c(-c3ccc(F)cc3)nc3cnc(OC)nc32)c1,> 20 µM
8,COc1ccc(C(=O)N2CCC3(CC2)CN(C(=O)NC(C)C)C3)cc1,> 20 µM
9,Cc1ccccc1-c1ccc2ncnc(NCc3cccs3)c2c1,> 20 µM
10,FC(F)(F)c1ccccc1-c1cncnc1NCCc1cnc[nH]1,> 20 µM
11,CN(Cc1ccco1)c1ncnc2ccc(-c3ccccc3C(F)(F)F)cc12,> 20 µM
12,O=c1c(-c2ccccc2)nc2cncnc2n1Cc1ccccc1Cl,> 20 µM
13,COc1cccc(Cn2c(=O)c(-c3cccc(C#N)c3)nc3cnc(OC)nc32)c1,> 20 µM
14,COc1ccccc1-c1nc(N(C)C)c2ccccc2n1,> 20 µM
15,COCCn1c(=O)c(-c2ccc(OC)cc2)nc2cnc(Oc3ccc(OC)cc3)nc21,> 20 µM
